Among all 65,000 compounds or so, about 450 (0.69%) were called active.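 Rule for the calls: active = activation above a set limit, the screen-wide mean activation plus 3 SD (cut at about 8.5% in these data); inactive = the rest.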 What follows is part of a selection rich in actives, with near analogues and random picks from the rest.
target: 5-hydroxytryptamine receptor 1E (Homo sapiens) (UniProt P28566); experiment: activation of human serotonin 5HT1E receptor – cell-based, HTS, primary screen (AID 574); details: CHO 5-HT1E Ga15 NFAT-bla reporter, FRET; at 6 µM; stronger effect = higher value; 0% DMSO wells, 100% control agonist wells;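 note: 100% = positive control agonist at 1 µM giving full maximal response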
Sequence (P28566 whole entry, looked up): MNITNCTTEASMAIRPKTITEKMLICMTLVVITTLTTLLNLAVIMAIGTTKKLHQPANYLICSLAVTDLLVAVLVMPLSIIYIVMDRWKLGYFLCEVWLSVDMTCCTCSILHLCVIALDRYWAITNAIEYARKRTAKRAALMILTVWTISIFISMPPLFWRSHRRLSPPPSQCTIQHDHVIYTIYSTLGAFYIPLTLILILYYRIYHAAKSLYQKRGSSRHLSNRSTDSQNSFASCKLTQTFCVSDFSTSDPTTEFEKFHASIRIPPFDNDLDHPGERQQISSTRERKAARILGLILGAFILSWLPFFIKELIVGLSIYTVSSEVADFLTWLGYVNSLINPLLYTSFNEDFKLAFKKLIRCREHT

activation, active:
CCN(CC)C(=O)CCC(=O)Nc1ccc(C(=O)OC)cc1 20.5%
CC(C)Cn1c(N)c(C(=O)NCc2cccs2)c2nc3ccccc3nc21 18.4%

activation, inactive:
CCOc1ccc(Cn2c(SCCCCC#N)nc3c2c(=O)n(C)c(=O)n3C)cc1OCC 0.1%
CC(=O)OCc1cc(=O)n(C)c(=O)n1C -1.2%
Cc1cc(=O)n(C)c(=O)n1CCCNc1ccccc1 -0.1%
Cn1c(CN2CCOCC2)nc2cc(NC(=O)c3ccc(Cl)cc3)ccc21 0.6%
O=C(Nc1ccc(Oc2ccccc2)cc1)c1ccco1 0.3%
CCOC(=O)C1(c2ccccc2)NC(c2ccc(N(C)C)cc2)C2C(=O)N(C)C(=O)C21 (stereo not given) 0.7%
Cc1ccnc(SCCn2c(N(C)Cc3ccccc3)nc3c2c(=O)n(C)c(=O)n3C)n1 -0.1%
CCN(CCCNC(=O)C1CCN(S(=O)(=O)c2cnc[nH]2)CC1)c1ccccc1 -0.1%
Cc1cc(C)nc(SCc2nnc(SCC(=O)Nc3ncc(C)s3)n2Cc2ccco2)n1 0.8%
CCOC(=O)c1sc(NC(=O)CCN2CCOCC2)c(C(=O)OCC)c1C -0.8%
CCOC(=O)N1CCN(C(=O)c2cnc3n(c2=O)CCS3)CC1 4.1%
CCOc1ccc2nc(NC(=O)CSc3nc4c(c(=O)n(C)c(=O)n4C)n3CC)sc2c1 -0.3%
COc1ccc(S(=O)(=O)Nc2ccc(S(=O)(=O)N3CCCCC3)cc2)cc1OC 0.4%
CN(C)c1ccnc2sc3c(=O)n(Cc4ccccc4)cnc3c12 0.2%
Cc1nc(NC(CC(C)C)C(=O)O)c2nc(C)oc2n1 (stereo not given) -1.1%
CC(C)=C(NC(=O)c1ccco1)C(=O)NCCc1nc2ccccc2[nH]1 1.5%
O=C(Nc1cccc2c1CCCC2)C1CCN(C(=O)NC2CCCCC2)CC1 -1.2%
CCCCOc1ccccc1/C=c1/sc2nc(-c3oc4ccccc4c3C)nn2c1=O 0.1%
Cc1ccc(F)cc1NC(=O)c1ccc2c(c1)OCO2 -0.9%
Cc1cccc(NC(=O)CSc2nnc(CCCCCNC(=O)OC(C)(C)C)o2)c1C -1.3%
O=C(NC1CCCC1)c1ccc(Br)s1 -1.5%
CCOC(=O)N1CCC(NC(=O)c2ccc3nc(N4CCOCC4)sc3c2)CC1 -0.6%
N#Cc1nc(Cc2ccccc2)oc1NCCc1ccccc1 -0.8%
O=C(c1cccc(C(=O)N2CCN(c3ccc(F)cc3)CC2)c1)N1CCN(c2ccc(F)cc2)CC1 0.7%
CCCN(c1ccc(C(C)C)cc1)S(=O)(=O)c1c(C)[nH]c(=O)[nH]c1=O -0.3%
Cc1cn(COC/C=C/c2ccccc2)c(=O)[nH]c1=O 0.2%
O=C(CS(=O)(=O)Cc1ccccc1)Nc1cccnc1 1.1%
O=C(NC1CCCCC1)C1CCCN(S(=O)(=O)c2cccs2)C1 (stereo not given) -0.4%

Source: PubChem BioAssay AID574 (The Scripps Research Institute Molecular Screening Center, 2007)
